# Source: PubChem BioAssay AID720580 (National Center for Advancing Translational Sciences (NCATS), 2013)
# Screen size: about 330,000 compounds; about 1,500 (0.45%) were called active. About 6% were inconclusive and are not listed. The sample holds actives, similar compounds and a random draw of the others, so the mix is not that of the screen. The call rests on the fitted dose curve; tested in A549 cells.
# Test: qHTS for Stage-Specific Inhibitors of Vaccinia Orthopoxvirus: Venus Reporter Primary qHTS; further: nearly all actives have a fitted effect of over 30% in size
# Details: Vaccinia virus Venus reporter expression, fluorescence; series mostly up to 36.5 µM; activity change, negative = inhibition: at the top concentration
# On the % scale 0 is the no-effect control and ±100 the full control effect; potency means the concentration at half of the fitted maximal effect.
Compound,"activity change, negative = inhibition",Potency
NC(c1csc(NC(=O)Nc2cccc(C(F)(F)F)c2)n1)C1CCCCC1 (stereo not given),,10 µM (active)
CC(=O)c1ccc(Nc2nc(C(N)c3ccccc3)cs2)cc1 (stereo not given),-10.3% (inactive),
C=CC[C@@H](CC(=O)N[C@H](CO)Cc1ccccc1)C(=O)N[C@@H](COC(=O)[C@@H](CC=C)Cc1ccc(F)cc1)Cc1c[nH]c2ccccc12,-9.16% (inactive),
Cc1oc2c(c1C(=O)N1CCOCC1)C(=O)c1ccccc1C2=O,,3.16 µM (active)
O=C(COc1ccccc1C(=O)Nc1ccccc1)Nc1cccc(F)c1,-20.5% (inactive),
CCOP(=O)(OCC)C(Cc1ccccc1)N=C(c1ccccc1)c1ccccc1 (stereo not given),11.1% (inactive),
COc1cccc(OCc2nnc3n2N=C(c2ccccc2)C(CC(=O)O)S3)c1 (stereo not given),-0.775% (inactive),
COC(=O)c1ccc2nc(-c3ccc(F)cc3)c(Cc3ccc(C)cc3)n2c1,-7.97% (inactive),
CN1CC[C@H](c2c(O)cc(O)c3c(=O)cc(-c4ccccc4Cl)oc23)[C@H](O)C1,,0.0794 µM (active)
COc1ccc(-c2coc3c(C(=O)NC(C)C)cccc23)c(C)c1,-4.73% (inactive),
COc1ccc(Cc2nnc(SCC(=O)c3cccc([N+](=O)[O-])c3)n2C)cc1,-7.6% (inactive),
CCN1CCC(O)(/C=C/c2ccc(C)cc2)C(C(=O)/C=C/c2ccc(C)cc2)C1 (stereo not given),,17.8 µM (active)
O=c1[nH]nc(SCCS(=O)(=O)c2ccc(F)cc2)n1-c1ccccc1C(F)(F)F,,3.16 µM (active)
C/C=C/NNC(=O)Cc1ccc(OC)cc1,,10 µM (active)
COc1ccc(NS(=O)(=O)c2ccc3oc(SCC(N)=O)nc3c2)cc1,,4.47 µM (active)
Cc1nc2c(OCc3ccc(Cl)cc3)cccn2c1N(C)Cc1cccs1,-19.4% (inactive),
O=C(c1ccc(C(F)(F)F)cc1)N1CCC(=O)N([C@H](COCc2ccccc2)Cc2ccccc2)CC1,-11.3% (inactive),
CCCNC(=O)C1(C)CCN1C(=O)Cc1ccc(-c2ccccc2)cc1 (stereo not given),-8.6% (inactive),
Cc1ccc(NC(=S)NC(=O)c2ccc(-c3ccccc3)cc2)cc1,-10.3% (inactive),
CCCCOc1ccc(C(=O)NO)cc1,-14.6% (inactive),
CCCCCCCNc1ccc(/C=C/c2ccnc3ccccc23)cc1,14.6% (inactive),
COc1ccc(C(=O)C(OP(=O)(OC)OC)c2ccccc2OC)cc1 (stereo not given),-6.83% (inactive),
CCOC(=O)c1ccn(S(=O)(=O)c2ccc(C)cc2)c1-c1ccccc1,-2.99% (inactive),
CNc1cncc(-c2ccc(NS(C)(=O)=O)cc2)n1,-23.2% (inactive),
C=CC(=O)Nc1ccc(Nc2ccnc(Nc3ccc(N4CCN(C)CC4)cc3)n2)cc1,,10 µM (active)

Compound,"activity change, negative = inhibition",Potency
CCCCNC(=O)C[C@@H]1C[C@@]2(C(=O)OCC)CCC=C2N(Cc2cccc3ccccc23)C1=O,-13.2% (inactive),
C#CCOCCOCCOCCNc1nc(N2CCN(C(=O)CCCCCCCCCCNC(=O)[C@H]([C@@H](C)CC)n3cc(CCCCN=C(N)N)nn3)CC2)nc(N2CCN(C(=O)CCCCCCCCCCNC(=O)[C@H](CO)n3cc(CCCSC)nn3)CC2)n1,,15.8 µM (active)
COc1ccc(C(NC(=O)C2CCN(CCCc3ccccc3)CC2)c2cccs2)cc1 (stereo not given),-17.3% (inactive),
CN(Cc1ccccc1)c1ccc(/C=C/c2ccnc3ccccc23)cc1,-10.8% (inactive),
O=S1(=O)CC(N2CCN(Cc3ccccc3F)CC2)CN1Cc1cn(Cc2cccc(C(F)(F)F)c2)nn1 (stereo not given),-5.88% (inactive),
CC(=O)/C(=N\Nc1ccc(Cl)cc1Cl)Sc1cccc2cccnc12,,10 µM (active)
CCOC(=O)[C@]12CCCC=C1N(CCC1=CCCCC1)C(=O)[C@H](CC(=O)N1CCOCC1)C2,-24.7% (inactive),
CCOc1ccc(NC(=O)CSc2nnc3c(n2)[nH]c2ccc(S(=O)(=O)N4CCOCC4)cc23)cc1,-23.5% (inactive),
Cc1cccc(N2CCN(c3ccc(NC(=O)/C=C\C(=O)O)cc3)CC2)c1,-0.657% (inactive),
c1ccc(Cc2c(-c3ccco3)nc3c4ccccc4ccn23)cc1,-0.586% (inactive),
CCCCCn1nnnc1-c1nc2cc3ccccc3cc2[nH]c1=O,64.3% (inactive),
Cc1cccc(-c2nnc(SC(C)C(=O)Nc3ccccc3)n2C)c1 (stereo not given),-13.2% (inactive),
Cn1c(NN)nc2sc3c(c2c1=O)CCC3,-13.9% (inactive),
CC(=O)c1cccc(-c2cnc3c(NC=O)cc(-c4cccc(C(=O)N(C)C)c4)cn23)c1,-4.87% (inactive),
Cc1cn(COC/C=C/c2ccccc2)c(=O)[nH]c1=O,-11% (inactive),
OCCCNc1nccc(-c2cc(Nc3cccc(Cl)c3)ncn2)n1,,0.891 µM (active)
Cc1ccc(Cc2c(-c3ccco3)nc3ccc(Cl)cn23)cc1,4.2% (inactive),
CCOc1cc(N2CCOCC2)c(OCC)cc1NC(=O)c1cc(C)nc2ccccc12,-7.77% (inactive),
CC(C)Oc1c(Br)cc(Br)cc1/C=N/NC(N)=S,,5.01 µM (active)
CCOC1=C2[C@@H](CN(S(=O)(=O)c3ccc(C)cc3)[C@H]2c2ccccc2F)[C@H]2C(=O)N(Cc3ccccc3)C(=O)[C@H]2C1,-12.5% (inactive),
COC(=O)NC1(C(F)(F)F)NC(=O)N(C2CCCCC2)C1=O (stereo not given),-9.65% (inactive),
Cc1cccc(NC(=O)COC(=O)c2ccccc2OCc2cccc(Br)c2)c1,-15.5% (inactive),
O=C(c1cnn2c1NC(=C1CC1)C=C2C(F)F)N1CCc2ccccc2C1,-21.9% (inactive),
COc1ccc(S(=O)(=O)NCCc2c[nH]c3ccccc23)cc1OC,1.43% (inactive),
CC(C)C[C@@H]1Cc2[nH][nH]c(=O)c2[C@H](CCc2ccccc2)O1,-11.9% (inactive),
